Assay [1] can be described thus: qHTS of pediatric cancer cell lines to identify multiple opportunities for drug repurposing: Primary screen for DAOY cells (AID 1347090). Also: nearly all actives have a fitted effect of over 55% in size. The gist of the method:
(§1)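 Cell viability, CellTiter-Glo luminescence; 500-1,000 cells/well, 8- or 11-point titration, 48 h compound exposure at 37 degrees C, 5% CO2. Controls: DMSO neutral, bortezomib 2.3 µM final as positive.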

The nature of assay [2]: qHTS of pediatric cancer cell lines to identify multiple opportunities for drug repurposing: Primary screen for SJ-GBM2 cells (AID 1347091). The gist of the method:
as §1
(In qHTS, concentration-response curves come from the screen itself.)

The nature of assay [3]: qHTS of pediatric cancer cell lines to identify multiple opportunities for drug repurposing: Primary screen for A673 cells (AID 1347092). Also: nearly all actives have a fitted effect of over 45% in size. The gist of the method:
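Cell viability of A673 measured by CellTiter-Glo ATP luminescence after 48 hours compound exposure. Dilution series spanned 0.78 nM to 46 µM (MIPE, 11-point) or 0.59 nM to 46 µM (NPC, 8-point); bortezomib 2.3 uM positive control.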

The nature of assay [4]: qHTS of pediatric cancer cell lines to identify multiple opportunities for drug repurposing: Primary screen for SK-N-MC cells (AID 1347093). The essentials:
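Metabolically active cells were quantified by ATP-dependent luminescence (CellTiter-Glo, 15 min at room temperature) following 48 h treatment. Cells had been plated at 500-1,000 per well and settled for 5 h beforehand.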

A short description of assay [5]: qHTS of pediatric cancer cell lines to identify multiple opportunities for drug repurposing: Primary screen for TC32 cells (AID 1347089). Also: nearly all actives have a fitted effect of over 60% in size. The gist of the method:
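Luminescent ATP read-out (CellTiter-Glo) of metabolically active TC32 cells after 48 h exposure. Concentration-response curves came from 11-point (MIPE, 0.78 nM–46 µM) or 8-point (NPC, 0.59 nM–46 µM) primary titrations; follow-up used 11 points.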

Molecules are shown by their SMILES. Results filed as inconclusive are left out. The source made the active and inactive calls. Calls follow the shape of the dose curve; as a rule, active = well fitted curve in the direction sought with a large enough effect; inconclusive = small, poorly fitted or top-dose-only effect, or another doubt; inactive = no such curve, though single readings can be large; an effect the other way counts as inactive or inconclusive.
Potency is read from the fitted curve at half-maximal effect.

On to `CC(C=CC1=C(C)CCCC1(C)C)=CC=CC(C)=CC(=O)Nc1ccc(O)cc1`, for which the Potency is 42.9 µM (active) in assay [1], 38.2 µM (active) in assay [2], 2.7 µM (active) in assay [3] and 3.82 µM (active) in assay [4].

As to `Cc1cnn(C)c1C(=O)Nc1cc(Nc2ccc3c(C=Cc4ccccn4)n[nH]c3c2)ccc1F`, the Potency in assay [2] was 18.7 µM (active); in assay [3] it was 14.8 µM (active).

On to `c1cc(N[C@@H]2CCNC2)nc(-c2cnc3ccc(-c4cn[nH]c4)cn23)c1`, for which the Potency in assay [2] was 16.6 µM (active); in assay [3] it was 2.96 µM (active).

`C=CC[C@@H]1C=C(C)C[C@H](C)C[C@H](OC)[C@H]2O[C@@](O)(C(=O)C(=O)N3CCCC[C@H]3C(=O)O[C@H](C(C)=C[C@@H]3CC[C@H](O)[C@H](OC)C3)[C@@H](C)[C@@H](O)CC1=O)[C@@H](C)C[C@@H]2OC`: the Potency result in assay [5], in assay [1] and in assay [3] was “inactive” each time. Further, the Potency in assay [4] is 8.33 µM (active).

With `CS(=O)(=O)N1CCc2c(-c3cnc(N)nc3)nc(N3CCOCC3)nc21`, the Potency in assay [1] is 0.469 µM (active); in assay [3], 0.935 µM (active); in assay [4], 0.0372 µM (active).

Turning to `CCN(CC)CCCCNc1ncc2c(n1)N(C)C(=O)N(c1c(Cl)c(OC)cc(OC)c1Cl)C2`, the figures for the Potency in assay [5] and in assay [3] were 23.4 µM (active) and 18.7 µM (active), respectively.

`Cn1cc(CNCC2CCN(c3ncc(C(=O)NO)cn3)CC2)c2ccccc21`: the Potency was 0.415 µM (active) in assay [5], 0.235 µM (active) in assay [1], 0.0743 µM (active) in assay [3] and 0.0662 µM (active) in assay [4].

Turning to `C[C@H](NC(=O)C(C#N)=Cc1cccc(Br)n1)c1ccccc1`, the Potency result in assay [5] was “inactive”. For the same compound, the Potency was 14.8 µM (active) in assay [3] and 11.8 µM (active) in assay [4].

On to `CC(=O)ON=C1C(c2c(O)[nH]c3cc(Br)ccc23)=Nc2ccccc21`, for which, in assay [2], the Potency was 2.96 µM (active).

`CCOC(=O)[C@H](CCc1ccccc1)N[C@@H](C)C(=O)N1[C@@H](C(=O)O)C[C@H]2CCC[C@@H]21`: the Potency is 14.8 µM (active) in assay [1], 20.9 µM (active) in assay [2] and 1.87 µM (active) in assay [4].

As to `c1ccc(CNc2nc(NCc3ccccc3)c3ccccc3n2)cc1`, in assay [5], the Potency entry was “inactive”. In addition, the Potency is 4.69 µM (active) in assay [3] and 11.8 µM (active) in assay [4].

For the compound `CCCCCN=C(N)NN=Cc1c[nH]c2ccc(OC)cc12`, the results for the Potency in assay [5] and in assay [3] were 16.5 µM (active) and 9.35 µM (active), respectively.

`COc1cc(C(=O)NC2CCN(C)CC2)ccc1Nc1ncc2c(n1)N(C1CCCC1)CCC(=O)N2C(C)C`: the Potency is 2.96 µM (active) in assay [3] and 1.18 µM (active) in assay [4].

Take `CCCNC(=O)[C@H]1O[C@H]1C(=O)N[C@H](C(=O)N1CCC[C@@H]1C(=O)OC)C(C)CC` (some centres undefined): the Potency in assay [2] was 23.5 µM (active); in assay [3] it was 2.35 µM (active); in assay [4], 2.64 µM (active).

In the case of `CN1CCCN(C(=O)c2cccc(-c3ccc(C=C4C(=O)Nc5ccc(Cl)cc54)o3)c2)CC1`, the Potency in assay [2] was 16.6 µM (active); in assay [3] it was 18.7 µM (active); in assay [4], 14.8 µM (active).

On to `N#Cc1ccc(COC[C@H]2O[C@@H](n3c(NCc4ccc(Cl)c(Cl)c4)nc4c(N)ncnc43)[C@@H](O)[C@@H]2O)cc1`, for which the Potency in assay [3] was 7.43 µM (active).

On to `NC(=O)N1CCC(CC(=O)N2CCC([C@H]3c4ncc(Br)cc4CCc4cc(Cl)cc(Br)c43)CC2)CC1`, for which the Potency is 23.5 µM (active) in assay [1], 16.6 µM (active) in assay [2], 14.8 µM (active) in assay [3] and 14.8 µM (active) in assay [4].

On to `C=CC(=O)Nc1cc(NC(=O)c2ccc(C)c(NC(=O)c3ccno3)c2)cc(C(F)(F)F)c1`, for which the figures for the Potency in assay [3] and in assay [4] were 14.8 µM (active) and 10.5 µM (active), respectively.

As to `O=C(C=CC=Cc1ccc2c(c1)OCO2)N1CCCCC1`, the Potency result in assay [5], in assay [1], in assay [3] and in assay [4] was “inactive” throughout.

In the case of `Oc1ccc([C@@H]2Oc3ccc(O)cc3[C@@H]3CCC[C@@H]32)cc1`, the Potency in assay [2] is 13.2 µM (active); in assay [3] it was 9.35 µM (active); in assay [4], 4.18 µM (active).

As to `C[C@@H]1[C@H](C)CC[C@]2(C(=O)O)CC[C@]3(C)C(=CC[C@@H]4[C@@]5(C)C[C@@H](O)[C@H](O)[C@@](C)(CO)[C@H]5CC[C@]43C)[C@@H]12`, the Potency result in assay [1] and in assay [4] was “inactive” each time.

Turning to `COc1cccc2c1C(=O)c1c(O)c3c(c(O)c1C2=O)C[C@@](O)(C(C)=O)C[C@H]3O[C@H]1C[C@H](N)[C@H](O)[C@H](C)O1`, the Potency in assay [5] is 0.234 µM (active); in assay [1], 0.187 µM (active); in assay [4] it was 0.0469 µM (active).

Turning to `Nc1ccc(C(=O)Nc2cccc(-c3nc(N4CCOCC4)c4oc5ncccc5c4n3)c2)cn1`, the Potency in assay [2] was 3.72 µM (active); in assay [3], 14.8 µM (active); in assay [4], 1.18 µM (active).

Turning to `CCOC(=O)[C@@H](N)Cc1ccc(-c2cc(O[C@H](c3ccc(Cl)cc3-n3ccc(C)n3)C(F)(F)F)nc(N)n2)cc1`, the Potency entry in assay [5] was “inactive”. Moreover, in assay [4], the Potency was 16.6 µM (active).

Turning to `COc1cc2c(cc1O)CCC1C2CC[C@@]2(C)C1CC[C@@H]2O` (some centres undefined), the Potency in assay [5] was 18.6 µM (active); in assay [2], 0.833 µM (active); in assay [3], 3.72 µM (active); in assay [4], 6.62 µM (active).

The values are drawn from PubChem BioAssay (NCATS).
